# Values without a mark were called inactive. Inconclusive results are not listed. The list shows a part of the results. Where a call stands in place of a potency, no number is given. Active and inactive are the calls of the source. Unless noted, calls follow the shape of the dose curve; as a rule, active = well fitted curve in the direction sought with a large enough effect; inconclusive = small, poorly fitted or top-dose-only effect, or another doubt; inactive = no such curve, though single readings can be large; an effect the other way counts as inactive or inconclusive.
# What was measured:
# [1] = biological target: Rap guanine nucleotide exchange factor 3 (Homo sapiens) (UniProt O95398); assay: Confirmatory qHTS for antagonist of cAMP-regulated guanine nucleotide exchange factor 3 (EPAC1) (AID 1645880); settings: EPAC1 Rap1B-BODIPY-GDP exchange, fluorescence; activity, negative = inhibition: at 115 µM (top of the series); also: nearly all actives have a fitted effect of over 55% in size; also: potency is read from the fitted curve at half-maximal effect
# Procedure, shortened: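 Nucleotide exchange uses 100 nM EPAC1, 250 nM RAP1B-BODIPY-GDP and 50 uM GDP, with compounds in a concentration-titration series. After 5 min at room temperature, fluorescence (480 nm ex/540 nm em) is read every 5 min for 30 min. Data are normalized to control ATA and DMSO.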
# [2] = biological target: Rap guanine nucleotide exchange factor 3 (Homo sapiens) (UniProt O95398); assay: Confirmatory qHTS for agonist of cAMP-regulated guanine nucleotide exchange factor 3 (EPAC1) (AID 1645881);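 also: EPAC1 catalysed release of BODIPY-GDP from Rap1B seen as fluorescence loss; nearly all actives have a fitted effect of over 75% in size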
# [3] = biological target: Rap guanine nucleotide exchange factor 4 (Homo sapiens) (UniProt Q8WZA2); assay: Confirmatory qHTS for agonist of cAMP-regulated guanine nucleotide exchange factor 4 (EPAC2) (AID 1645884);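 also: nucleotide exchange releases bodipy-GDP from Rap1 and this lowers its fluorescence; nearly all actives have a fitted effect of over 65% in size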
# [4] = biological target: Rap guanine nucleotide exchange factor 4 (Homo sapiens) (UniProt Q8WZA2); assay: Confirmatory qHTS for antagonist of cAMP-regulated guanine nucleotide exchange factor 4 (EPAC2) (AID 1645885); also: nearly all actives have a fitted effect of over 25% in size; also: potency is read from the fitted curve at half-maximal effect
# [5] = biological target: Rap guanine nucleotide exchange factor 3 (Homo sapiens) (UniProt O95398); assay: Counterscreen qHTS for antagonist of cAMP-regulated guanine nucleotide exchange factor 3 (EPAC1) (AID 1645888);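 also: fluorescence loss as bound BODIPY-GDP is released from Rap1B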
# Procedure, shortened: (§1)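 Rap1B–BODIPY-GDP (250 nM) with 50 uM GDP; compounds pin-transferred to 9.74 nM–152 uM final (activator) or from 7.32 nM upwards (inhibitor). Fluorescence Ex/Em 480/540 nm read at 5 and 30 min, then after adding cAMP or buffer, at room temperature.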
# [6] = biological target: Rap guanine nucleotide exchange factor 3 (Homo sapiens) (UniProt O95398); assay: Counterscreen qHTS for agonist of cAMP-regulated guanine nucleotide exchange factor 3 (EPAC1) (AID 1645889); also: nearly all actives have a fitted effect of over 40% in size; also: potency is read from the fitted curve at half-maximal effect
# Procedure, shortened: as §1
# [7] = AP1 Signaling Pathway (AID 357; active = well fitted curve in either direction with a large enough effect, not every such curve was filed as active;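 also: ME-180 reporter cells stimulated with EGF at its EC50 level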); settings: ME-180 AP-1-bla reporter, EGF-induced, beta-lactamase ratio, 5 h; at 7.69 µM (top of the series) unless noted
# Procedure, shortened: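 Titration-series screen for positive or negative modulators of EC50 EGF-induced signaling in ME-180 cells carrying an AP-1-driven beta-lactamase reporter. After 5 hours at 37 degrees Celsius, CCF4 460nm/530nm emission ratio gave %Activity; AC50 values derived.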
# [8] = NFAT Signaling Pathway (AID 444; active = well fitted curve in either direction with a large enough effect, not every such curve was filed as active;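 also: carbachol stimulus at about its EC50 of 1 µM final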); settings: Jurkat NFAT-bla M1, carbachol, beta-lactamase ratio, 5 h; at 7.69 µM (top of the series) unless noted
# Procedure, shortened: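 Jurkat cells with NFAT-driven β-lactamase reporter and co-expressed M1 receptor, stimulated with carbachol (final 1 uM, ~EC50), compound titration, 5 h at 37 °C. CCF4 loaded 1 h at RT; 460/530 nm ratio gave %activity and AC50.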
# [9] = Stat Signaling Pathway (AID 446; active = well fitted curve in either direction with a large enough effect, not every such curve was filed as active;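 also: ME-180 cervical cancer cells given 40 pM IL-6 alongside compound; SIE-controlled beta-lactamase reporter measured as 460/530 nm FRET emission ratio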)
# Procedure, shortened: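 ME-180 cells carrying a SIE-driven beta-lactamase reporter are stimulated with 40 pM IL-6 for 5 h at 37C in the presence of compound. The 460/530 nm FRET substrate ratio is read after 2.5 h at RT. Data are normalised to 300 pM IL-6 and to 125 nM JAK inhibitor controls.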
# [10] = biological target: Glucocorticoid receptor (Homo sapiens) (UniProt P04150); assay: GR-GFP Redistribution (AID 450;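 active = compounds whose dose series gives a full or clear partial fitted curve of increased nuclear translocation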; also: potency is read from the fitted curve at half-maximal effect); settings: U2OS GR-GFP nuclear translocation, laser cytometry, 2 h
# [11] = qHTS Assay for Inhibitors of Fructose-1,6-bisphosphate Aldolase from Giardia Lamblia: Mammalian cellular toxicity (AID 2786);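 also: compound exposure lasted 48 h before reading; nearly all actives have a fitted effect of over 60% in size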
# Procedure, shortened: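 CHO cells seeded at 250 cells/well with pin-tool-added compound, incubated 48 h at 37 °C, 5% CO2. Viability read as ATP content by ATPlite luminescence after 20 min.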
# [12] = biological target: Fructose-bisphosphate aldolase (Giardia intestinalis (strain ATCC 50803 / WB clone C6)) (UniProt A8B2U2); assay: qHTS Assay for Inhibitors of Fructose-1,6-bisphosphate Aldolase from Giardia Lamblia: Primary screen confirmation (AID 2787);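 also: aldolase product measured through coupled diaphorase step turning resazurin into fluorescent resorufin; nearly all actives have a fitted effect of over 45% in size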
# Procedure, shortened: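 Confirmation of primary hits by qHTS up to 57.5 uM final compound. Enzyme at 40 nM with 30 uM ZnCl2, 10 min RT pre-incubation, then substrate/coupling/resorufin-forming detection mix for 20 min before fluorescence read at 525/598 nm.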
# [13] = biological target: Fructose-bisphosphate aldolase A (Oryctolagus cuniculus) (UniProt P00883); assay: qHTS Assay for Inhibitors of Fructose-1,6-bisphosphate Aldolase from Giardia Lamblia: Rabbit FBPA Selectivity (AID 2794); also: nearly all actives have a fitted effect of over 60% in size
# Procedure, shortened: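 Rabbit FBPA, coupled to a resorufin-type fluorescent read (525/598 nm), tests whether primary hits hit Class I aldolase. Compound (up to 57.5 uM final) sits 10 min at RT with coupling enzyme before substrate/detection mix; read after 20 min RT.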
# [14] = qHTS Assay for Inhibitors of Fructose-1,6-bisphosphate Aldolase from Giardia Lamblia: Coupling assay counterscreen confirmation (AID 2795); also: nearly all actives have a fitted effect of over 55% in size
# Procedure, shortened: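 Compounds at up to 57.5 uM final tested against the coupling enzymes and resorufin-type fluorescent detection only, aldolase omitted. Ex 525 nm/em 598 nm read after 10 min enzyme-compound and 20 min substrate incubations, room temperature.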
# [15] = biological target: Lysosomal acid glucosylceramidase (Homo sapiens) (UniProt P04062); assay: Glucocerebrosidase-p2 (AID 348; in the data active = potency below about 10 µM; also: potency is read from the fitted curve at half-maximal effect); settings: purified GBA, blue fluorogenic substrate, 40 min
# Procedure, shortened: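 Compounds titrated from 0.6 nM upwards against 0.2 nM enzyme in pH 5.9 citric acid/KH2PO4, taurocholate, tween-20; blue fluorogenic substrate 80 uM, 40 min room temperature, stopped and read Ex 365/Em 440 for AC50.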
# [16] = biological target: Cytochrome P450 1A2 (Homo sapiens) (UniProt P05177); assay: p450-cyp1a2 (AID 410; calls by dose curve; also: potency is read from the fitted curve at half-maximal effect)
# Procedure, shortened: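 Luminescent readout of luciferin formed from Luciferin-ME by human CYP1A2; data normalized against complete inhibition by 57 uM furafylline. Enzyme 20nM, substrate 100uM at Km, 100mM KPO4 buffer, 60 min reaction at room temperature.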
# [17] = biological target: Glucocorticoid receptor (Homo sapiens) (UniProt P04150); assay: GR-EFC Redistribution (AID 451; calls by dose curve; also: potency is read from the fitted curve at half-maximal effect); settings: CHO-K1 GR-EFC translocation, beta-gal luminescence, 2 h
# Procedure, shortened: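 CHO-K1 cells expressing nuclear EA and GR-ED fragments of b-gal; compounds titrated up to 46 uM final, 2 h at 37 C. GR nuclear translocation read as complemented b-gal luminescence after 1 h RT detection.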
# [18] = biological target: Mitogen-activated protein kinase 10 (Mus musculus) (UniProt Q61831); assay: JNK3 AlphaScreen Assay (AID 530; active = well fitted curve in either direction with a large enough effect, not every such curve was filed as active;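 also: kinase came from lysate of stimulated human HepG2 cells; signal reports phosphorylation of biotinylated GST-cJun 1-79 at Ser73 with 10 µM ATP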)
# Procedure, shortened: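 Pre-activated (IL-1β/TNFα) JNK3 in HepG2 lysates phosphorylates biotin-GST-cJun(1-79), 10 uM ATP; anti-phospho-cJun(Ser73) AlphaScreen read at room temperature, pH 7.6 Tris buffer. Compounds pre-incubated 15 min as titrations.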
# [19] = biological target: 3',5'-cyclic-AMP phosphodiesterase 4B (Homo sapiens) (UniProt Q07343); assay: qHTS Assay for Inhibitors of PDE-IV (AID 607; active = well fitted activation curve with a large enough effect in the main read-out, with a control signal flat, not every such curve was filed as active)
# Procedure, shortened: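 HEK293 ACTOne cells with CNG channel (1000/well), endogenous PDE4; membrane potential dye, compounds up to 22.9 uM final. Fluorescence Ex 535/Em 590; RO 20-1724 (100 uM final) as reference.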
# [20] = biological target: Cytochrome P450 2C9 (Homo sapiens) (UniProt P11712); assay: qHTS Assay for Inhibitors and Substrates of Cytochrome P450 2C9 (AID 883); also: potency is read from the fitted curve at half-maximal effect; nearly all actives have a fitted effect of over 60% in size
# Procedure, shortened: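 Human CYP2C9 (10nM) with Luciferin-H at 100uM (its KM) in 25mM KPO4; compound preincubated 10 min at 37C, then NADPH regeneration for 60 min at 37C. Luciferin read by luminescence after detection reagent; normalized to 57uM sulphaphenazole as full inhibition.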
# [21] = biological target: Cytochrome P450 3A4 (Homo sapiens) (UniProt P08684); assay: qHTS Assay for Activators of Cytochrome P450 3A4 (AID 885); also: nearly all actives have a fitted effect of over 65% in size
# Procedure, shortened: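 Human CYP3A4 (20 nM) with Luciferin-PPXE at 25 uM (its KM) in 200 mM KPO4; 10 min compound preincubation, then NADPH regeneration and 60 min reaction at RT. Luciferin read by luminescence; normalized to 57 uM ketoconazole full inhibition.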
# [22] = biological target: Cytochrome P450 2C19 (Homo sapiens) (UniProt P33261); assay: qHTS Assay for Inhibitors and Substrates of Cytochrome P450 2C19 (AID 899); also: potency is read from the fitted curve at half-maximal effect; nearly all actives have a fitted effect of over 60% in size
# Procedure, shortened: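 5 nM human CYP2C19 with 10uM Luciferin-H EGE (at KM) in 50mM KPO4, compound preincubated 10 min at 37C, then NADPH regeneration for 60 min at 37C. Luciferin read by luminescence after detection reagent; normalized to 57uM ketoconazole as full inhibition.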
# Sequence of Glucocorticoid receptor (Homo sapiens) (P04150 whole entry, looked up, the tested form may be a part): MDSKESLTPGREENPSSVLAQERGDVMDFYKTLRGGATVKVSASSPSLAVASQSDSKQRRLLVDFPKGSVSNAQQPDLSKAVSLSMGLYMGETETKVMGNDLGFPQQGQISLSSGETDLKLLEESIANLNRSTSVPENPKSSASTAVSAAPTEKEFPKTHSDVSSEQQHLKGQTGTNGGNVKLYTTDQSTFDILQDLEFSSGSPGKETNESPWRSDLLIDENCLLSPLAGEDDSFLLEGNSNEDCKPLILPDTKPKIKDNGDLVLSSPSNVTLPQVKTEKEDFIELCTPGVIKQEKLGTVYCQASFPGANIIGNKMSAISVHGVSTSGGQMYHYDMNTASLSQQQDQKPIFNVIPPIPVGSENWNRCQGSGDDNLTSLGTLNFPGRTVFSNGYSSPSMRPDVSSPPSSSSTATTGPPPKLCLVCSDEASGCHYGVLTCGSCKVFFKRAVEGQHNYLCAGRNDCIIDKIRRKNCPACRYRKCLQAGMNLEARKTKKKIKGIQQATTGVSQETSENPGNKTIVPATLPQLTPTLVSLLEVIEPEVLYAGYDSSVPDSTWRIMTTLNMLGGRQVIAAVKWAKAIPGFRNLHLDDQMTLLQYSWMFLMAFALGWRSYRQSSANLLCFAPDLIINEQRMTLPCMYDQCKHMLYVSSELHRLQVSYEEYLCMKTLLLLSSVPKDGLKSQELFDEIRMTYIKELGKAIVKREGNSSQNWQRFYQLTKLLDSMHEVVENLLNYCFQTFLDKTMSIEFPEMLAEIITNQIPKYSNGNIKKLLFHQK
# Sequence of Rap guanine nucleotide exchange factor 4 (Homo sapiens) (Q8WZA2 whole entry, looked up): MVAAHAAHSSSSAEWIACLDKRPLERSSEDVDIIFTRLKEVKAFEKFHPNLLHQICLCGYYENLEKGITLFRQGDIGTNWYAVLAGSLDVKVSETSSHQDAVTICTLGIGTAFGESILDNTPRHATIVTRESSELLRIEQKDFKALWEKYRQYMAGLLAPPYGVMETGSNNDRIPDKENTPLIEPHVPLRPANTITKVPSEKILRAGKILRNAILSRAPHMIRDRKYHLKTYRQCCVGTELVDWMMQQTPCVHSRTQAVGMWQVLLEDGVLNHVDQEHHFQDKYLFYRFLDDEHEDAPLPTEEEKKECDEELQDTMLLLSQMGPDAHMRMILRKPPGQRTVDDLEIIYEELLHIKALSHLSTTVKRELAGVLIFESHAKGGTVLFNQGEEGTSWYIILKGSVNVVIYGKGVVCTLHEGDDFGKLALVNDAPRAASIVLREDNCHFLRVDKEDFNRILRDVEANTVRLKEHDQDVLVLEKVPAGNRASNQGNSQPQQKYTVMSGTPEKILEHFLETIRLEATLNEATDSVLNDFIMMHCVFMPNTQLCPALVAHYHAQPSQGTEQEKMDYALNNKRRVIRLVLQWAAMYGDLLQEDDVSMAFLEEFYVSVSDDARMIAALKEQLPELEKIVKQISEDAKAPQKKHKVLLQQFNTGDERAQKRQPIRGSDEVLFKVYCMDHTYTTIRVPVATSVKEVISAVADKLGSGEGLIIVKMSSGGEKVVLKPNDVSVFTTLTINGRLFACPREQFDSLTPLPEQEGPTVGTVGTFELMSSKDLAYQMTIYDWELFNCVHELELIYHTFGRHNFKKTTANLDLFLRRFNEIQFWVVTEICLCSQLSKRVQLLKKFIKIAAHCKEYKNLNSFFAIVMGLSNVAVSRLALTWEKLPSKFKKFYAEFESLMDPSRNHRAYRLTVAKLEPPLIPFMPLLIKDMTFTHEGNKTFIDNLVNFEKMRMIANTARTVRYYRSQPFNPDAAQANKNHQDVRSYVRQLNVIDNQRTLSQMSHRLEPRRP
# Sequence of Rap guanine nucleotide exchange factor 3 (Homo sapiens) (O95398 whole entry, looked up): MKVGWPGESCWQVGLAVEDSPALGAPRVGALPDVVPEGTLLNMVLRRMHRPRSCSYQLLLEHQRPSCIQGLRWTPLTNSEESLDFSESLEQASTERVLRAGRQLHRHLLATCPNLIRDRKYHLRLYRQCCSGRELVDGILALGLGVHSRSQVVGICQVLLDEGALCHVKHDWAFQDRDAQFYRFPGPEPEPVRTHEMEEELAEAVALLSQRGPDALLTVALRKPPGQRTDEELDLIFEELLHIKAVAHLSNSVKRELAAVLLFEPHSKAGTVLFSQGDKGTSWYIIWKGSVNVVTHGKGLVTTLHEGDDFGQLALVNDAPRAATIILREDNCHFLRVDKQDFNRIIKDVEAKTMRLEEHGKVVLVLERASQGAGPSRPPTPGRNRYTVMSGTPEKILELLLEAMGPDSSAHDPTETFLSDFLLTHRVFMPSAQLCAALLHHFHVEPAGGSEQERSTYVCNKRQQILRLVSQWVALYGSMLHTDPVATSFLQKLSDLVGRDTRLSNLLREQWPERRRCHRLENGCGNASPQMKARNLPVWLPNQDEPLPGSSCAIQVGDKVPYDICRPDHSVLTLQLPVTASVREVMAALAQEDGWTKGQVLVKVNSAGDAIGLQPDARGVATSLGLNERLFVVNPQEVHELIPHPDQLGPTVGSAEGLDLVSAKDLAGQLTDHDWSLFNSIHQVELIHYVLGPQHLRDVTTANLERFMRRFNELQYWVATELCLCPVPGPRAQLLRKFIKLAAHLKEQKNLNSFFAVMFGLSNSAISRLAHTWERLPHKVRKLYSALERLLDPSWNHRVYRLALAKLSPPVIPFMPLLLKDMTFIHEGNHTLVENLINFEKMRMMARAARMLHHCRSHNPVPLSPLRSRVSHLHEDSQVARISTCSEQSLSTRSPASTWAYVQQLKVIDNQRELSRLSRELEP
# Sequence of Cytochrome P450 2C19 (Homo sapiens) (P33261 whole entry, looked up): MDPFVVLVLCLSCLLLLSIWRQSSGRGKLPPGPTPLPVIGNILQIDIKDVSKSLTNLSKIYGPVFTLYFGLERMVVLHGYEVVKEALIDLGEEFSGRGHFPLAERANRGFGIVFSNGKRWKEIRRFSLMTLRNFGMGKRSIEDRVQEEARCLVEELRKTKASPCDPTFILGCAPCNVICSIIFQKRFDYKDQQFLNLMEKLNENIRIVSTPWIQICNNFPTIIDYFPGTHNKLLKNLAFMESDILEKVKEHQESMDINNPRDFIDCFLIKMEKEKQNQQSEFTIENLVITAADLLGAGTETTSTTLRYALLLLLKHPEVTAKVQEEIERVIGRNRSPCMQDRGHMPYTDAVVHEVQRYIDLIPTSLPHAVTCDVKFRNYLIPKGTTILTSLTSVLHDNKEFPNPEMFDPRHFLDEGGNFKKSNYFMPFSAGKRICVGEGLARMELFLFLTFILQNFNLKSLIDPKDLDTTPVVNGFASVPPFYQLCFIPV
# Sequence of Cytochrome P450 2C9 (Homo sapiens) (P11712 whole entry, looked up): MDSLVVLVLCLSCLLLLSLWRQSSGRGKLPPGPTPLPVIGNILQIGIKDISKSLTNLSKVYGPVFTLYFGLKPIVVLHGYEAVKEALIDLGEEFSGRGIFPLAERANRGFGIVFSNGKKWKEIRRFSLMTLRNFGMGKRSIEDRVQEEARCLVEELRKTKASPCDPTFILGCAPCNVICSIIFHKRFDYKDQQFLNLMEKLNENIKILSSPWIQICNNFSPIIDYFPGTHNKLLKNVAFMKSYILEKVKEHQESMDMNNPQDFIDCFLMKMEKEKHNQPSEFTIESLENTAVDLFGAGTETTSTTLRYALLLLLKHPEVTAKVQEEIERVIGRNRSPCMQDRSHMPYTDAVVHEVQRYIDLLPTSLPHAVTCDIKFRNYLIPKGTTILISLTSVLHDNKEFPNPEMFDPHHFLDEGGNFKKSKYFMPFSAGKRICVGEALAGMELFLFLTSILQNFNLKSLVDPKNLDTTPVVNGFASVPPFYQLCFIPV
# Sequence of Cytochrome P450 3A4 (Homo sapiens) (P08684 whole entry, looked up): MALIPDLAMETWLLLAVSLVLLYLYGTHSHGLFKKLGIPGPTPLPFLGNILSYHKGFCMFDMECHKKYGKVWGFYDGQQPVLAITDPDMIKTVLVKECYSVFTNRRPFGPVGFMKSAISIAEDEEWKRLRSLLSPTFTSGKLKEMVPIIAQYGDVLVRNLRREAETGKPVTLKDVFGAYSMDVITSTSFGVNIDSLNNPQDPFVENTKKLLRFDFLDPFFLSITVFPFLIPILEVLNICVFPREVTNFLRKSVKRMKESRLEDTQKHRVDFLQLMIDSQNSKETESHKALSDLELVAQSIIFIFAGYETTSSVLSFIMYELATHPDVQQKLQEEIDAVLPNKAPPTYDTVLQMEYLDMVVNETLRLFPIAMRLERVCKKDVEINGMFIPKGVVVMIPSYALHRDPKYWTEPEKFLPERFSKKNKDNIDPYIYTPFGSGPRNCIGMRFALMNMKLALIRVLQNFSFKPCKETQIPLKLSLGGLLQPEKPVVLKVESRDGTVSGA
# Sequence of Fructose-bisphosphate aldolase (Giardia intestinalis (strain ATCC 50803 / WB clone C6)) (A8B2U2 whole entry, looked up): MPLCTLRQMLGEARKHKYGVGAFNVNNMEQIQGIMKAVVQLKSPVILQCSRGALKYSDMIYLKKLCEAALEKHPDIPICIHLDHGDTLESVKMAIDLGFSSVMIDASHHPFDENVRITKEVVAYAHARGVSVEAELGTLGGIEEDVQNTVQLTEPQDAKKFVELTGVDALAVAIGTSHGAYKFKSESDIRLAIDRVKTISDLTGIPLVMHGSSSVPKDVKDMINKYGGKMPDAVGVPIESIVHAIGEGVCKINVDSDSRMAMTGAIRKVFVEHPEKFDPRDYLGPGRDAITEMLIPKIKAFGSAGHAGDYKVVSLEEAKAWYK
# Sequence of Cytochrome P450 1A2 (Homo sapiens) (P05177 whole entry, looked up): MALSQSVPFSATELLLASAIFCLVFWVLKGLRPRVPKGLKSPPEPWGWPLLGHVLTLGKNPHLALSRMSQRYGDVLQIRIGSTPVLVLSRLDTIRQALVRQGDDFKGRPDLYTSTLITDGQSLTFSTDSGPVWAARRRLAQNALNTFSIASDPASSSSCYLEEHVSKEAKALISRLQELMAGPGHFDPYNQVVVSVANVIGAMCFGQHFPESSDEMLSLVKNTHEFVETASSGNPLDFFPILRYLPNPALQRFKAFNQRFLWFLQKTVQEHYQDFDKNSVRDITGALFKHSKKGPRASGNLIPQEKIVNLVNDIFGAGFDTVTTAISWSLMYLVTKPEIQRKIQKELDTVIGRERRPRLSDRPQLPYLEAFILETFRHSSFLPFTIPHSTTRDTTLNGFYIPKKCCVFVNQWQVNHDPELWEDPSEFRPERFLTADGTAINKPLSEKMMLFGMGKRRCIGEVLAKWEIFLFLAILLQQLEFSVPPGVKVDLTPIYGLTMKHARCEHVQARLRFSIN
smiles,measurement,setting,value
CSc1ccc(/C=N/NC(=O)CN2CCN(Cc3ccc(Cl)cc3)CC2)cc1,Potency,[1],inactive
same,Potency,[2],inactive
same,Potency,[3],inactive
same,Potency,[4],inactive
same,Potency,[5],inactive
same,Potency,[6],inactive
CCOC(=O)N1CCN(C(=O)C(C)(C)Oc2ccc(Cl)cc2)CC1,Potency,[1],inactive
same,Potency,[2],inactive
same,activation,[3],"3.62% [at 17.1 µM, percent relative to cAMP agonist control]"
same,Potency,[4],0.239 µM (active)
same,"activity change, negative = inhibition",[5],6.37% [at 30.8 µM]
same,activation,[6],21.9% [at 30.8 µM]
COc1cccc(NS(=O)(=O)c2ccc3c(c2)C2C=CCC2C(c2ccc(C(=O)O)cc2)N3)c1 (stereo not given),Potency,[1],9.53 µM (active)
same,Potency,[2],inactive
same,Potency,[3],inactive
same,Potency,[4],inactive
same,Potency,[5],inactive
same,Potency,[6],inactive
Cc1cc(Br)ccc1-n1[nH]c(C)c(C=Nc2cccc3nsnc23)c1=O,Potency,[1],inactive
same,Potency,[2],inactive
same,Potency,[3],inactive
same,Potency,[4],inactive
same,Potency,[5],inactive
same,Potency,[6],inactive
COC(=O)c1cc(Br)c(=O)n(Cc2ccc3c(c2)OCO3)c1,"activity change, negative = inhibition",[7],-2.94% [at 17.2 µM]
same,"activity change, negative = inhibition",[8],2.18% [at 17.2 µM]
same,outcome,[9],inactive
same,Potency,[10],> 20.6 µM
same,Potency,[1],inactive
same,Potency,[2],inactive
same,activation,[3],"-3.61% [at 17.1 µM, percent relative to cAMP agonist control]"
same,Potency,[4],inactive
same,"activity change, negative = inhibition",[5],5.45% [at 30.8 µM]
same,activation,[6],2.16% [at 30.8 µM]
COc1cccc(/C=N/NC(=O)c2cc3cc([N+](=O)[O-])ccc3s2)c1O,Potency,[1],35.5 µM (active)
same,Potency,[2],inactive
same,activation,[3],"10.9% [at 17.1 µM, percent relative to cAMP agonist control]"
same,Potency,[4],inactive
same,"activity change, negative = inhibition",[5],-2.63% [at 30.8 µM]
same,activation,[6],26.8% [at 30.8 µM]
COC(=O)c1cc2occc2n1Cc1cccc(C)c1,Potency,[1],inactive
same,Potency,[2],inactive
same,Potency,[3],inactive
same,Potency,[4],inactive
same,Potency,[5],inactive
same,Potency,[6],inactive
COc1cccc2c1OC1(C)CC2/C(=C(\C)O)C(=O)N1 (stereo not given),Potency,[1],inactive
same,Potency,[2],inactive
same,Potency,[3],inactive
same,Potency,[4],inactive
same,Potency,[5],inactive
same,Potency,[6],inactive
O=C(CCCOc1ccccc1)Nc1ccc(Cl)cn1,Potency,[1],inactive
same,Potency,[2],inactive
same,Potency,[3],inactive
same,Potency,[4],inactive
same,Potency,[5],inactive
same,Potency,[6],inactive
COC(=O)CCNC(=O)NC(CCC(C)C)c1c(-n2cccc2)sc2c1CCN(C)C2 (stereo not given),Potency,[1],inactive
same,Potency,[2],inactive
same,Potency,[3],inactive
same,Potency,[4],inactive
same,Potency,[5],inactive
same,Potency,[6],inactive
COC(=O)c1cc(Br)c(=O)n(CCc2ccc(F)cc2)c1,"activity change, negative = inhibition",[7],4.29% [at 17.2 µM]
same,"activity change, negative = inhibition",[8],-12.1% [at 17.2 µM]
same,outcome,[9],inactive
same,Potency,[10],> 20.6 µM
same,Potency,[1],inactive
same,Potency,[2],inactive
same,Potency,[3],inactive
same,Potency,[4],inactive
same,Potency,[5],inactive
same,Potency,[6],inactive
CCc1ccc(NC(=O)COC(=O)CCC2CCCC2)cc1,Potency,[1],inactive
same,Potency,[2],inactive
same,Potency,[3],inactive
same,Potency,[4],inactive
same,Potency,[5],inactive
same,Potency,[6],inactive
CCCc1nc2ccccc2c(=O)n1/N=C/c1ccc(O)c(O)c1,outcome,[11],inactive
same,outcome,[12],inactive
same,outcome,[13],inactive
same,outcome,[14],inactive
same,Potency,[1],inactive
same,Potency,[2],inactive
same,Potency,[3],inactive
same,Potency,[4],inactive
same,Potency,[5],inactive
same,Potency,[6],inactive
CCc1nnc(NS(=O)(=O)c2ccc(NC(=S)NC(=O)c3ccc(Br)cc3)cc2)s1,Potency,[1],60.1 µM (active)
same,Potency,[2],inactive
same,Potency,[3],inactive
same,Potency,[4],75.7 µM (active)
same,Potency,[5],inactive
same,Potency,[6],inactive
Cc1[nH][nH]c(=O)c1C(c1c(C)[nH][nH]c1=O)c1cn(Cc2cccc3ccccc23)c2ccccc12,Potency,[1],75.7 µM (active)
same,Potency,[2],inactive
same,Potency,[3],inactive
same,Potency,[4],inactive
same,Potency,[5],inactive
same,Potency,[6],12.6 µM (active)
c1ccc(NN(Cc2cnccn2)c2ccccc2)cc1,Potency,[15],> 11.4 µM
same,"activity change, negative = inhibition",[7],-14%
same,Potency,[16],2 µM (active)
same,"activity change, negative = inhibition",[8],-17.6%
same,outcome,[9],inactive
same,Potency,[10],> 46 µM
same,Potency,[17],> 9.22 µM
same,"activity change, negative = inhibition",[18],3.55% [at 11.4 µM]
same,Potency,[19],inactive
same,Potency,[20],3.16 µM (active)
same,"activity change, positive = activation",[21],-52.2% [at 11.4 µM]
same,Potency,[22],2 µM (active)
same,Potency,[1],inactive
same,Potency,[2],inactive
same,Potency,[3],inactive
same,Potency,[4],inactive
same,Potency,[5],inactive
same,Potency,[6],inactive

# Reference: PubChem BioAssay (NCATS)
